# From PubChem BioAssay (EPA / NIEHS)
# Records with an inconclusive call do not appear. The source made the active and inactive calls. The calls were made as follows: active = hit-call score of the fitted dose curve at least 0.9, where 1 is the maximum; inconclusive = response in the unintended direction; inactive = score below 0.9.
# Biological target: human Aurora Kinase A - serine/threonine-protein Kinase 6 (AurA), AURKA (gene 6790) (UniProt O14965)
# Assay: NVS_ENZ_hAurA: NovaScreen (NVS) Enzymatic Assay for human Aurora Kinase A - serine/threonine-protein Kinase 6 (AurA) (AID 2283142)
# Procedure, shortened: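 Recombinant human AurA activity read by fluorescence after mobility-shift separation of product from substrate; 1 hour incubation. Chemicals first run in duplicate at 25 uM, then concentration series to 50 uM if over threshold; fitted relative to DMSO.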
# Sequence of human Aurora Kinase A - serine/threonine-protein Kinase 6 (AurA), AURKA (gene 6790) (O14965 whole entry, looked up): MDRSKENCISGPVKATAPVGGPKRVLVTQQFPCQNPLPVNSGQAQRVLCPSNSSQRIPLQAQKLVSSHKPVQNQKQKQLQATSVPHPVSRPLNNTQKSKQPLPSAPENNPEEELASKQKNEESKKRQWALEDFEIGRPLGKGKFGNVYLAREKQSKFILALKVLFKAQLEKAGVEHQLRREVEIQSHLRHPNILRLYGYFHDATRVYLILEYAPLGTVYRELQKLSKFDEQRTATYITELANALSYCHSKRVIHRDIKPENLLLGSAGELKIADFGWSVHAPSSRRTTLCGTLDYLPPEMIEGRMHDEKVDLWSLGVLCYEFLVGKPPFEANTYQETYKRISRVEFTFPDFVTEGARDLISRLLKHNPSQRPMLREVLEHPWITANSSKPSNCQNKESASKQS
Structure (SMILES),outcome,AC50
CC/C(=C(/CC)c1ccc(O)cc1)c1ccc(O)cc1,inactive,
CC=Cc1ccc(O)c(OC)c1,inactive,
CC(C)(C)c1csc(-c2cc3cc(OCc4ccccc4CC(=O)O)ccc3o2)n1,inactive,
O=C(O)CC(O)C(=O)O (configuration not stated),inactive,
c1ccc2ccccc2c1,inactive,
COc1ccc2sc(C(=O)Nc3nnn[nH]3)c(OC(C)C)c2c1,,9.98 µM (active)
O=C(Nc1ccc([N+](=O)[O-])cc1Cl)c1cc(Cl)ccc1O,inactive,
CC(C)c1ccc(C(=O)N=C(N)N)cc1S(C)(=O)=O,inactive,
O=C(O)c1ccc2c(c1)nc(C(=O)NC1CCN(C3CC3)CC1)n2Cc1cc(-c2ccc(Cl)s2)on1,inactive,
O=C(N[C@@H](c1ccccc1)[C@@H]1CCCCN1)c1cccc(C(F)(F)F)c1Cl,inactive,
OCCOCCOCCO,inactive,

# Biological target: human Ephrin type-A Receptor 2 (EphA2), EPHA2 (gene 1969) (UniProt P29317)
# Assay: NVS_ENZ_hEphA2: NovaScreen (NVS) Enzymatic Assay for human Ephrin type-A Receptor 2 (EphA2) (AID 2283155)
# Procedure, shortened: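 Enzyme activity of recombinant EphA2 read by fluorescence after mobility-shift separation, 1 h after dosing. Chemicals first tested at 25 uM (duplicate); those passing threshold run as concentration series, top 50 uM, single replicate, relative to DMSO.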
# Sequence of human Ephrin type-A Receptor 2 (EphA2), EPHA2 (gene 1969) (P29317 whole entry, looked up): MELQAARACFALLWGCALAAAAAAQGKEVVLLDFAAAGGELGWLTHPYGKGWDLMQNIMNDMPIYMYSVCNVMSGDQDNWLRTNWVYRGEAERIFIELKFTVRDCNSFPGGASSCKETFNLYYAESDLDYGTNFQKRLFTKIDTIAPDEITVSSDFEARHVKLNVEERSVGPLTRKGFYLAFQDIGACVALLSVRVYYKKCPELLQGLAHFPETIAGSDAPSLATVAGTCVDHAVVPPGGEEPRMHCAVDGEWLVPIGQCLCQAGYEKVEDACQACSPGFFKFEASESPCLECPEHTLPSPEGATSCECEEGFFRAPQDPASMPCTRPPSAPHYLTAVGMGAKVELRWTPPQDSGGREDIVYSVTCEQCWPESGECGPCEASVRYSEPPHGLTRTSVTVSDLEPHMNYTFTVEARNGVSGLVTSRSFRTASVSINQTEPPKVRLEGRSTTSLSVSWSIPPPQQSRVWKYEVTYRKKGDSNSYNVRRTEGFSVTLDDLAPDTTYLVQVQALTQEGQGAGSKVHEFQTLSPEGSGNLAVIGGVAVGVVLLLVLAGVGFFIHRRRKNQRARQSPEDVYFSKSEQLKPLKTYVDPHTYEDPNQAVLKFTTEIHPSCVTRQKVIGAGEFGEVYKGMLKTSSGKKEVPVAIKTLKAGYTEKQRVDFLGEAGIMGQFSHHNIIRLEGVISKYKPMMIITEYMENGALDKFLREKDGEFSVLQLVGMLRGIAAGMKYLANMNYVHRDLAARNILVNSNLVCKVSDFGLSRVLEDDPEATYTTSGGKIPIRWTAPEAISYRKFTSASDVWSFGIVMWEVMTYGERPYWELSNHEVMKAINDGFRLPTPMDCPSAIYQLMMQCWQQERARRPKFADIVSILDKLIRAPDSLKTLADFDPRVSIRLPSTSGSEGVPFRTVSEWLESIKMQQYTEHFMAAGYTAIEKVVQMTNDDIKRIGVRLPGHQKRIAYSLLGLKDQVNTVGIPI
row,Structure (SMILES),outcome
1,Cc1ccc(C(C)(C)C)c(O)c1,inactive
2,Cc1ncc(CO)c(CO)c1O,inactive
3,Clc1nc(Cl)c(Cl)c(Cl)c1Cl,inactive
4,Cc1ccc(Cl)cc1,inactive
5,CC(C)c1cccc(C(C)C)c1,inactive
6,CCCCc1oc2ccccc2c1C(=O)c1cc(I)c(OCCN(CC)CC)c(I)c1,inactive
7,CC[C@H](C)C(=O)O[C@H]1C[C@H](O)C=C2C=C[C@H](C)[C@H](CC[C@@H](O)C[C@@H](O)CC(=O)O)[C@H]21,inactive
8,CC(=O)c1ccccc1,inactive

# Biological target: human Ephrin type-B Receptor 2 (EphB2), EPHB2 (gene 2048) (UniProt P29323)
# Assay: NVS_ENZ_hEphB2: NovaScreen (NVS) Enzymatic Assay for human Ephrin type-B Receptor 2 (EphB2) (AID 2283156)
# Procedure, shortened: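 Compounds were first tested in duplicate at 25 uM, with hits rerun singly in concentration series up to 50 uM. Enzyme activity on fluorescent substrate was read at 1 h by mobility-shift separation, scored as signal loss relative to DMSO.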
# Sequence of human Ephrin type-B Receptor 2 (EphB2), EPHB2 (gene 2048) (P29323 whole entry, looked up): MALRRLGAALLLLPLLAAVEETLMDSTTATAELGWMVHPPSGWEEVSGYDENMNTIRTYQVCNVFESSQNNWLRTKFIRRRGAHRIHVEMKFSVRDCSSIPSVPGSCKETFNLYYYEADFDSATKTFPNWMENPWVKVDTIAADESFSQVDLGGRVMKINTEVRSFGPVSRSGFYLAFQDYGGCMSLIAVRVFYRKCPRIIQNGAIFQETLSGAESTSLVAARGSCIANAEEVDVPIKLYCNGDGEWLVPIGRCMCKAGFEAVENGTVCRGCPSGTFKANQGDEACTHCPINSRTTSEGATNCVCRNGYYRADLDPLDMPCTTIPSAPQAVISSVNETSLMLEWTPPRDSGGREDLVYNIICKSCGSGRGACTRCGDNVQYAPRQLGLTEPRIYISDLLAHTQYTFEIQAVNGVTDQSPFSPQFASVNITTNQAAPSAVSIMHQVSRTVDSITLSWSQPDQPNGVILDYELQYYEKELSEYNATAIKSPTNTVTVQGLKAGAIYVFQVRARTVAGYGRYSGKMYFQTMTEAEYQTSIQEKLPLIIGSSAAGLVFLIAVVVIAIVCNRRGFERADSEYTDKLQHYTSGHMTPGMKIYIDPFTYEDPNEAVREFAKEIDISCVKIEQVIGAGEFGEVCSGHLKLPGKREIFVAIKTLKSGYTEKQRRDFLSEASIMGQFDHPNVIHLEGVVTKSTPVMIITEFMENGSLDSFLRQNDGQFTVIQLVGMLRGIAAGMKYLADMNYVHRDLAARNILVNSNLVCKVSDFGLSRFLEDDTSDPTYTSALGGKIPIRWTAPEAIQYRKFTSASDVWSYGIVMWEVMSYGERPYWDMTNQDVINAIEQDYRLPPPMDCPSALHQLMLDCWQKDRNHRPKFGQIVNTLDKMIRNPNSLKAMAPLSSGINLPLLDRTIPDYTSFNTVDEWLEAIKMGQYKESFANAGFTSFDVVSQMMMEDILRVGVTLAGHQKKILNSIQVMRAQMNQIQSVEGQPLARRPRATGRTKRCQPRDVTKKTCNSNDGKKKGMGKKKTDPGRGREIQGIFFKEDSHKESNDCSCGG
row,Structure (SMILES),outcome
1,Clc1nc(Cl)c(Cl)c(Cl)c1Cl,inactive
2,COCCO,inactive
3,CCOC(=O)CC(CC(=O)OCC)(OC(C)=O)C(=O)OCC,inactive

# Biological target: human Fibroblast Growth Factor Receptor 1 (FGFR1), FGFR1 (gene 2260) (UniProt P11362)
# Assay: NVS_ENZ_hFGFR1: NovaScreen (NVS) Enzymatic Assay for human Fibroblast Growth Factor Receptor 1 (FGFR1) (AID 2283159);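 as to AC50: hits lower the signal so potencies describe inhibitors of the kinase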
# Procedure, shortened: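 Cell-free recombinant kinase with fluorescent substrate, product separated by electrophoretic mobility shift; read 1 hour after dosing, loss of signal relative to DMSO. Initial screen in duplicate at 25 uM, actives followed in concentration series.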
# Sequence of human Fibroblast Growth Factor Receptor 1 (FGFR1), FGFR1 (gene 2260) (P11362 whole entry, looked up): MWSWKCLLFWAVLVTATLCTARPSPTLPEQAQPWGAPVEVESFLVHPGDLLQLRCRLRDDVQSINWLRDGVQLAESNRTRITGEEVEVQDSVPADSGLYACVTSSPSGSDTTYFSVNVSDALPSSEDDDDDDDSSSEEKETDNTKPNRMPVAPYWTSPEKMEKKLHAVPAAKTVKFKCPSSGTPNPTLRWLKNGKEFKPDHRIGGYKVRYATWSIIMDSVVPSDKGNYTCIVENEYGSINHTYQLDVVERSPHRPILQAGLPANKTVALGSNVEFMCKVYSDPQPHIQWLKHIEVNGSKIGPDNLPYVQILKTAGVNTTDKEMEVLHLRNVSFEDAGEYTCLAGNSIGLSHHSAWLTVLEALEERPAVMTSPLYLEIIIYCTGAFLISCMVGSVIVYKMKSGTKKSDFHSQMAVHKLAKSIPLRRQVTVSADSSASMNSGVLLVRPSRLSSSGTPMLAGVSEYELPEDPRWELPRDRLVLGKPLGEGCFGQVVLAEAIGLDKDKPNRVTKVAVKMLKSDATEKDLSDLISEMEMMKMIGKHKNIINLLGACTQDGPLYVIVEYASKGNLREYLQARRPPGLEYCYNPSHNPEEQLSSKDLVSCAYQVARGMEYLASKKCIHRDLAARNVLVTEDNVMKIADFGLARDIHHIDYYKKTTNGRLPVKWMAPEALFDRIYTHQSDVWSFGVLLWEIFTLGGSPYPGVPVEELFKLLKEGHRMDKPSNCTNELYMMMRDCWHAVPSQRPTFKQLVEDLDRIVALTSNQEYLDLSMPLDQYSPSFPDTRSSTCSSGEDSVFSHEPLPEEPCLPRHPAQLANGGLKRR
Structure (SMILES),outcome,AC50
CC[C@H](C)[C@@H](C(=O)O)n1sc2ccccc2c1=O,inactive,
CC/C(=C(/CC)c1ccc(O)cc1)c1ccc(O)cc1,,37 µM (active)
[O-]n1ccccc1=S.[O-]n1ccccc1=S.[Zn+2],inactive,
Cc1cn([C@H]2C[C@H](N=[N+]=[N-])[C@@H](CO)O2)c(=O)[nH]c1=O,inactive,
COC(=O)CCCCC(=O)OC,inactive,
Cc1ccc(C(C)(C)C)c(O)c1,inactive,
CCCCCCC(=O)O,inactive,
CN(C)CCCN1c2ccccc2Sc2ccc(Cl)cc21,inactive,
Cc1c(-c2cccnc2)c2ccccc2n1CCCCC(=O)O,inactive,
Clc1nc(Cl)c(Cl)c(Cl)c1Cl,inactive,
Nc1ccc(S(=O)(=O)c2ccc(N)cc2)cc1,inactive,
COc1ccc2sc(C(=O)Nc3nnn[nH]3)c(OC(C)C)c2c1,inactive,
CC(C)(C)CC(C)(C)c1ccc(O)c(-n2nc3ccccc3n2)c1,inactive,
Cc1oc(-c2ccccc2)nc1CCOc1cccc2c1ccn2CCC(=O)O,inactive,
CC(C)(O)c1ccc(CNC(=O)c2cccnc2Oc2ccc(F)cc2)cc1,inactive,
CC[C@H](C)C(=O)O[C@H]1C[C@H](O)C=C2C=C[C@H](C)[C@H](CC[C@@H](O)C[C@@H](O)CC(=O)O)[C@H]21,inactive,
COCc1nnc(-c2ccc[n+]([O-])c2)n1-c1c(Cl)c(Cl)cc2[nH]c(=O)c(=O)[nH]c12,inactive,
CCc1cccc(CC)c1N,inactive,
CCCCCCCC=O,inactive,
CCCCC(CC)COC(=O)CCCCC(=O)OCc1ccccc1 (configuration not stated),inactive,
c1cc(-c2ccncc2)ccn1,inactive,
COCCO,inactive,
O=C(O)c1ccc2c(c1)nc(C(=O)NC1CCN(C3CC3)CC1)n2Cc1cc(-c2ccc(Cl)s2)on1,inactive,
O=C(O)c1cccc(C[C@@H]2COc3ccc(OCc4nc5cc(F)ccc5s4)cc3[C@@H]2O)c1,inactive,
Nc1cccc2c(N)cccc12,inactive,
